The values below come from PubChem BioAssay (NCI).

Test systems include HCT-15 colon; HT29 colon; SNB-75 CNS; SNB-19 CNS; U251 CNS; PC-3 prostate; SK-MEL-5 melanoma; UACC-62 melanoma; LOX IMVI melanoma; SK-MEL-28 melanoma; EKVX NSCLC; SN12C renal; UO-31 renal; TK-10 renal; ACHN renal; CAKI-1 renal; A498 renal; CCRF-CEM leukemia; SK-MEL-2 melanoma; MOLT-4 leukemia.
Common to all, as to experiment: NCI-60 one-dose screen, 48 h (100 = growth as untreated, 0 = no growth, -100 = all killed)
Holding throughout (conditions): 10 µM unless noted

About 83,000 compounds went through this panel and 20% of them were active in at least one assay; those are over-represented in the sample as a whole.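 Each cell line was grown in a 96-well plate and treated with one concentration of compound for 48 hours. Values below 10 were considered active.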 A number with no mark means an inactive call. Calls of active or inactive are those of the source.

`Cc1nc2sccn2c1-c1nc2sccn2c1/C=C1/C(=O)Nc2ccccc21`: the growth in the assay on HCT-15 colon is 29.4%; with HT29 colon it was 0.756% (active); in the assay on SNB-75 CNS, 15.2%; in the assay on SNB-19 CNS it was 31.5%; with U251 CNS it was 24.6%; with PC-3 prostate, 28.7%. The growth is 20.5% in the assay with SK-MEL-5 melanoma; 33.6% in the assay with UACC-62 melanoma; 36.3% with LOX IMVI melanoma; 45.3% with SK-MEL-28 melanoma; 56.6% in the assay on EKVX NSCLC; 65.6% in the assay with SN12C renal. In addition, the growth is 39.6% in the assay with UO-31 renal; 70.9% in the assay on TK-10 renal; 41.5% with ACHN renal; 2.29% (active) in the assay with CAKI-1 renal; 5.72% (active) in the assay on A498 renal; 35% in the assay on CCRF-CEM leukemia.
Turning to `COc1cc(C2C3=C(COC3=O)N(CCO)c3cc4c(cc32)OCO4)cc(OC)c1OC` (configuration not stated), the growth in the assay on HCT-15 colon was 18.1%; in the assay on HT29 colon, 0.994% (active); in the assay with SNB-75 CNS, 51%; with SNB-19 CNS, -2.19% (active); in the assay with U251 CNS it was 2.92% (active); in the assay with SK-MEL-5 melanoma, -42.2% (active). Further, the growth is 22.2% in the assay on UACC-62 melanoma; 26.1% in the assay with LOX IMVI melanoma; 44.7% with SK-MEL-28 melanoma; 24.7% with SK-MEL-2 melanoma; 35.2% in the assay with EKVX NSCLC; 16.8% with SN12C renal. The growth with UO-31 renal is 45.8%; with TK-10 renal, 54.4%; in the assay with ACHN renal it was 40.1%; with CAKI-1 renal, 50.6%.
For `C#CCNC(=O)c1cccc2c1cc(C)n2-c1nc2c(c(NCc3ccccc3)n1)CCCC2`, the growth in the assay with HCT-15 colon was -60.1% (active); in the assay on HT29 colon it was 0.876% (active); in the assay with SNB-75 CNS it was 5.33% (active); in the assay with SNB-19 CNS, -24.9% (active); in the assay with U251 CNS, -71.6% (active); with PC-3 prostate it was -18.2% (active). Also, the growth was -94.3% (active) with SK-MEL-5 melanoma; -60.6% (active) in the assay on UACC-62 melanoma; -86.6% (active) in the assay with LOX IMVI melanoma; -6.03% (active) in the assay with SK-MEL-28 melanoma; -30.4% (active) with EKVX NSCLC; -41.3% (active) in the assay on SN12C renal. Moreover, the growth with UO-31 renal is -63.8% (active); with TK-10 renal it was -15% (active); in the assay with ACHN renal, 3.27% (active); in the assay on CAKI-1 renal it was 3.06% (active); in the assay with CCRF-CEM leukemia it was 5.3% (active); in the assay on MOLT-4 leukemia it was -8.18% (active).
As to `O=C(NNc1nc2c(F)cccc2n2cccc12)c1cnccn1`, the growth in the assay with HCT-15 colon is 26.3%; in the assay with HT29 colon it was 24.3%; in the assay with SNB-75 CNS it was 74.3%; with SNB-19 CNS, 23.9%; with U251 CNS it was 18.7%; in the assay with SK-MEL-5 melanoma, 5.96% (active). Also, the growth is 16.5% in the assay with UACC-62 melanoma; -32.6% (active) in the assay with LOX IMVI melanoma; 8.95% (active) with SK-MEL-28 melanoma; 48.7% in the assay on SK-MEL-2 melanoma; 18.5% in the assay with EKVX NSCLC; 34.3% in the assay with SN12C renal. The growth in the assay with UO-31 renal is 8.05% (active); in the assay on TK-10 renal, 48.9%; in the assay with ACHN renal, 4.68% (active); in the assay on CAKI-1 renal, 17.6%; with A498 renal it was 54.3%; in the assay with CCRF-CEM leukemia it was 10.8%.
Regarding `O=C(Nc1ccccc1C(=O)N/N=C(\c1ccccc1)c1ccccn1)c1ccc(F)cc1`, the growth with HCT-15 colon is 32.5%; in the assay on HT29 colon, 25.2%; in the assay with SNB-75 CNS, 16.2%; in the assay with SNB-19 CNS, 25.5%; in the assay with U251 CNS it was 17.8%; with PC-3 prostate, 36.5%. The growth in the assay with SK-MEL-5 melanoma was -7.66% (active); in the assay on UACC-62 melanoma, 1.28% (active); in the assay with LOX IMVI melanoma it was 8.38% (active); in the assay with SK-MEL-28 melanoma it was 33.7%; in the assay on SK-MEL-2 melanoma, 37.2%; in the assay on EKVX NSCLC it was 16.8%. Moreover, the growth was 1.98% (active) in the assay on UO-31 renal; 49.1% in the assay with TK-10 renal; 14.1% with ACHN renal; 5.29% (active) in the assay on CAKI-1 renal; 4.15% (active) with CCRF-CEM leukemia; 12.8% in the assay on MOLT-4 leukemia.
As to `COc1ccc(C(=O)c2cc(C)c(OC)c(C)c2)c(OC)c1NC(C)=O`, the growth is 16.3% in the assay with HCT-15 colon; 3.24% (active) in the assay with HT29 colon; 56.2% in the assay on SNB-75 CNS; 22.9% in the assay with SNB-19 CNS; 21.4% in the assay with U251 CNS; 20.9% in the assay with PC-3 prostate. Besides, the growth is 20.6% in the assay with SK-MEL-5 melanoma; 31.6% in the assay on UACC-62 melanoma; 32% in the assay on LOX IMVI melanoma; 49.5% in the assay on SK-MEL-28 melanoma; 56% in the assay with EKVX NSCLC; 34.8% with SN12C renal. Also, the growth in the assay on UO-31 renal was 40%; in the assay on TK-10 renal, 51.9%; in the assay with ACHN renal, 24.9%; in the assay on CAKI-1 renal, 42.4%; in the assay with CCRF-CEM leukemia, 20.8%; with MOLT-4 leukemia, 38.7%.
As to `CC[C@]12C=CCN3CC[C@@]4(c5cc(NC(=O)CCC(=O)O[C@H]6CC[C@H]7[C@@H]8CCC9=CC(=O)CC[C@@H]9[C@H]8CC[C@]67C)c(OC)cc5N(C)[C@H]4[C@@](O)(C(=O)OC)[C@@H]1OC(C)=O)[C@@H]32`, the growth in the assay with HCT-15 colon was 62.2%; in the assay on HT29 colon it was 62.8%; with SNB-75 CNS, 68.6%; in the assay on SNB-19 CNS, 85%; in the assay with U251 CNS, 74.1%; in the assay with PC-3 prostate it was 53.6%. In addition, the growth in the assay on SK-MEL-5 melanoma was 43.8%; in the assay with UACC-62 melanoma it was 64.1%; in the assay with LOX IMVI melanoma it was 84.7%; in the assay with SK-MEL-28 melanoma it was 91.7%; with EKVX NSCLC it was 73.4%; in the assay on SN12C renal it was 81.5%. The growth is 53.6% in the assay with UO-31 renal; 97.4% with TK-10 renal; 87.2% in the assay on ACHN renal; 67.8% in the assay on CAKI-1 renal; 71.6% in the assay with A498 renal; 62.7% with CCRF-CEM leukemia. Besides, the growth with MOLT-4 leukemia was 40.3%.
As for `Cc1nc2ccc(Cl)cn2c1-c1nnc(SCc2ccc([N+](=O)[O-])cc2)o1`, the growth in the assay with HCT-15 colon was 60.3%; with HT29 colon it was 83.9%; in the assay with SNB-75 CNS, 39.8%; with SNB-19 CNS, 39.8%; in the assay with U251 CNS, 57.7%; in the assay on PC-3 prostate, 74%. Besides, the growth in the assay with SK-MEL-5 melanoma was 43.8%; with UACC-62 melanoma it was 46.3%; in the assay with LOX IMVI melanoma, 69.3%; in the assay with SK-MEL-28 melanoma, 40.2%; in the assay on EKVX NSCLC, 65.3%; with SN12C renal, 48.4%. Further, the growth with UO-31 renal was 39.5%; in the assay with TK-10 renal, 91.3%; with ACHN renal it was 31.3%; with CAKI-1 renal, 65.7%; in the assay on A498 renal, 48.7%; in the assay on CCRF-CEM leukemia, 116%. In addition, the growth in the assay on MOLT-4 leukemia was 93.7%.
On to `CCCCCOc1ccc(/C=N/Nc2cc(C)nc3ccc(Cl)cc23)cc1`, for which the growth was -93.8% (active) in the assay on HCT-15 colon; -18.9% (active) with HT29 colon; 41% with SNB-75 CNS; 16.9% in the assay on SNB-19 CNS; -75% (active) with U251 CNS; 9.76% (active) in the assay with PC-3 prostate. The growth in the assay on SK-MEL-5 melanoma is 74.2%; in the assay on UACC-62 melanoma, 83.6%; in the assay with LOX IMVI melanoma it was -96.9% (active); in the assay on SK-MEL-28 melanoma, -85.8% (active); with EKVX NSCLC it was 66.7%; in the assay on SN12C renal, -88.1% (active). Also, the growth was -99.6% (active) in the assay with UO-31 renal; -22.5% (active) in the assay with TK-10 renal; -73.5% (active) with ACHN renal; 28.7% with CAKI-1 renal; 1.69% (active) in the assay on CCRF-CEM leukemia; -38.9% (active) in the assay with MOLT-4 leukemia.
